Compound activity from PubChem BioAssay.
The list is not random: actives were taken first. Their share in the collection is about 19%.
IL-1B inflam inh: qHTS for Inhibitors of Inflammasome Signaling: IL-1-beta AlphaLISA Primary Screen; THP-1 LPS/ATP IL-1B secretion, AlphaLISA, 16 h; active compounds read low; activity change, % at 57.5 µM; 360,000 compounds, 4.7% hits; in the data active = activity change below about -50%; inconclusive = mostly about -30% to -49%
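THP-1 cells pretreated 1 hr with compounds (up to 57.5 uM final), then stimulated with LPS (250 ng/mL final) plus ATP (1.25 mM final); secreted IL-1B measured by AlphaLISA after 16 hr, decreased signal indicating inhibition.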
DT40 TDP1 CPT: qHTS for Inhibitors of human tyrosyl-DNA phosphodiesterase 1 (TDP1): qHTS in cells in presence of CPT; chicken DT40 Tdp1-/-;hTDP1 cells + 20 nM CPT, ATP luminescence, 48 h; Potency, µM (top dose mostly 46.2 µM), inactives show at the top dose activity change, negative = growth inhibition, most hits filed as inhibitors; 420,000 compounds, 12% hits; AID 686979, 2013; also: potency is read from the fitted curve at half-maximal effect; nearly all actives have a fitted effect of over 55% in size
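Chicken DT40 Tdp1-/- cells complemented with human TDP1, 400 cells/well, exposed to compounds plus 20 nM camptothecin for at least 48 h at 37 C; viability read as ATP content by CellTiter-Glo luminescence.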
TDP1 cell noCPT: qHTS for Inhibitors of human tyrosyl-DNA phosphodiesterase 1 (TDP1): qHTS in cells in absence of CPT; Potency, µM (titrated, usually from 46.2 µM), for inactives: at the top dose activity change, negative = growth inhibition, most hits filed as inhibitors; AID 686978, 2013; 420,000 compounds, 15% hits; DT40 Tdp1-/- hTDP1 cells, no CPT, ATP luminescence, 48 h; also: potency is read from the fitted curve at half-maximal effect; nearly all actives have a fitted effect of over 55% in size
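A cellular qHTS used chicken DT40 cells lacking endogenous Tdp1 but carrying stably transfected human TDP1. Compounds were applied without camptothecin, and cell growth kinetics were judged by ATP-dependent luminescence after ≥48 hr.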
HT1080 IDH1KD tx: qHTS for induction of synthetic lethality in tumor cells producing 2HG: qHTS for the HT-1080-IDH1KD cell line. 360,000 compounds, 2% hits. HT-1080 IDH1 knockdown viability, ATP luminescence, 48 h. AID 686971, 2013. Potency, µM (top dose mostly 46.1 µM), without a hit: top-dose activity, negative = toxicity, actives largely listed as cytotoxic;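 also: potency is read from the fitted curve at half-maximal effect; 0% = DMSO wells and -100% = cell-free medium wells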
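% activity derives from luminescence (CellTiter-Glo), normalised to DMSO and no-cell wells. HT-1080-IDH1KD cells, 750/well, had 48 h compound exposure at 37 °C.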
HT1080NT lethal: qHTS for induction of synthetic lethality in tumor cells producing 2HG: qHTS for the HT-1080-NT fibrosarcoma cell line; 360,000 compounds, 1.6% hits; Potency, µM (top dose mostly 46.1 µM), inactives show at the highest dose activity, negative = less viability, most hits filed as cytotoxic; HT-1080-NT fibrosarcoma viability, CellTiter-Glo ATP luminescence, 48 h; AID 686970, 2013;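 also: NT is the 2HG producing partner of a matched IDH1 knockdown line; potency is read from the fitted curve at half-maximal effect; 0% = DMSO-treated cells and -100% = media-only wells without cells; nearly all actives have a fitted effect of over 55% in size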
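HT-1080-NT fibrosarcoma cells (2HG-overproducing), 750 cells/well in RPMI with 5% FBS, dosed after 2 h and incubated 48 h at 37C. CellTiter-Glo luminescence normalized to DMSO and no-cell wells; concentration-response curves fitted and classed.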
The depositor's hits bear a star; i = inactive; ? = inconclusive; . = no result given. Unless noted, calls follow the shape of the dose curve; as a rule, active = well fitted curve in the direction sought with a large enough effect; inconclusive = small, poorly fitted or top-dose-only effect, or another doubt; inactive = no such curve, though single readings can be large; an effect the other way counts as inactive or inconclusive. Unless noted, % is scaled to controls: 0 for no effect and ±100 for the full control effect.

SMILES | IL-1B inflam inh | DT40 TDP1 CPT | TDP1 cell noCPT | HT1080 IDH1KD tx | HT1080NT lethal
CCc1nnc(NC(=O)CSc2nnc(COc3ccccc3)n2-c2ccc(C)cc2)s1 | 47 | ? | -26% | 4% | 9%
O=C(COC(=O)C1CCC1)NCc1ccc(F)cc1 | 3 | -7% | 1% | 22% | 6%
CCCCCCCn1c(=O)c(C(=O)OC)c(N)c2ccccc21 | -59* | 3.3µM* | 3.3µM* | ? | ?
COc1cccc(/C=C/C(=O)OCC(=O)NCc2ccco2)c1 | 0 | -6% | -14% | -6% | -6%
CC(=O)c1cccc(-c2ccnc3c2CC(C(=O)NCc2cccs2)O3)c1 (centres undefined) | 90 | 0.73µM* | 0.73µM* | ? | ?
Oc1ccc(Cl)cc1C1=NNC(c2ccc(Cl)cc2)C1 (centres undefined) | ? | 23µM* | 13µM* | ? | -18%
Cc1ccc(S(=O)(=O)N2CCOCC2)cc1NC(=O)COC(=O)/C=C/c1ccc(F)cc1 | 3 | ? | ? | 13% | 3%
CCOC(=O)C1CCN(C(=O)Cn2ncc3c4ccccc4n(Cc4ccccc4F)c3c2=O)CC1 | . | 3.3µM* | 4.6µM* | . | .
COc1ccccc1CNc1ncc(-c2ccc(F)cc2)n1C | -18 | ? | ? | -7% | -13%
O=C(NC1CCN(C(=S)NCCc2ccccc2)CC1)C1CCCCC1 | 12 | 0% | 0% | 1% | 2%
O=C(Nc1ccc(N2CCOCC2)cc1)c1ccc(Br)o1 | ? | -11% | -23% | -8% | -1%
C=CCn1cccc(C(=O)Nc2ccc(C)c(C)c2)c1=O | -78* | 3% | -10% | -6% | -14%
COc1cc2c(cc1O)CCC1C2CC[C@@]2(C)C1CC[C@@H]2O (some centres undefined) | . | 2.4µM* | 1.9µM* | . | .
COc1ccccc1NS(=O)(=O)c1cccc(NS(=O)(=O)c2ccc(Cl)c(C(=O)O)c2)c1 | 32 | -19% | 2% | 16% | 6%
COc1ccccc1CNC(=O)CS(=O)(=O)Cc1ccccc1 | -8 | -5% | 15% | 1% | 27%
O=C(c1ccccc1F)N1CCN(c2ccc([N+](=O)[O-])c3cccnc23)CC1 | ? | -25% | ? | 2% | -10%
C(=C\c1nc(N2CCCC2)c2ccccc2n1)/c1ccccc1 | -98* | ? | ? | ? | 26µM*
CCN1CCN(C(=O)CCc2nnc(CCc3ccccc3OC)o2)[C@@H](C)C1=O | 35 | -2% | 11% | 10% | 12%
COCc1c(C(=O)Nc2ccc3nc(N4CCOCC4)sc3c2)oc2ccccc12 | -17 | 15µM* | ? | -18% | -32%
O=C(NCCc1ccc(Cl)cc1)c1ccc2c(c1)N(Cc1ccc(F)cc1Cl)C(=O)CS2 | . | ? | 6.5µM* | . | .
O=C(/C=C/c1ccc(Br)cc1)N1CCN(c2cccc(C(F)(F)F)c2)CC1 | ? | ? | ? | -9% | ?
CC1(c2ccccc2)CC(C)(C)n2c(O)c(C3=NC(=S)NC3=O)c3cccc1c32 (centres undefined) | 34 | ? | 23µM* | -1% | 1%
O=C(Nc1ccccc1)C(c1ccccc1)c1ccccc1 | -11 | -2% | -27% | 0% | 2%
COc1cc2c(cc1OC)C(c1ccccc1)NC(C)(C)C2 (centres undefined) | -8 | -4% | -14% | 0% | 2%
Cc1nc2ccc([N+](=O)[O-])cc2c(=O)n1Cc1ccc(Cl)cc1 | 18 | ? | ? | 4% | -1%
